Reference: the supplement of paper PMC11732987, “Enantioselective OTUD7B fragment discovery through chemoproteomics screening and high-throughput optimisation” (Communications Chemistry, 2025)

Experiments:
Assay in all cases: log2 ratio of Biotin-Ahx-Ub-VS probe labelling (fragment/DMSO); higher = less target engagement (more negative = stronger competition), active = hit call of the paper (q ≤ 0.05, log2 ratio ≤ -1)
Details in all cases: compound concentration: 200 uM; treatment time: 3 h
USP19 = target: T1, USP19 (UniProt O94966)
T1 sequence (whole entry): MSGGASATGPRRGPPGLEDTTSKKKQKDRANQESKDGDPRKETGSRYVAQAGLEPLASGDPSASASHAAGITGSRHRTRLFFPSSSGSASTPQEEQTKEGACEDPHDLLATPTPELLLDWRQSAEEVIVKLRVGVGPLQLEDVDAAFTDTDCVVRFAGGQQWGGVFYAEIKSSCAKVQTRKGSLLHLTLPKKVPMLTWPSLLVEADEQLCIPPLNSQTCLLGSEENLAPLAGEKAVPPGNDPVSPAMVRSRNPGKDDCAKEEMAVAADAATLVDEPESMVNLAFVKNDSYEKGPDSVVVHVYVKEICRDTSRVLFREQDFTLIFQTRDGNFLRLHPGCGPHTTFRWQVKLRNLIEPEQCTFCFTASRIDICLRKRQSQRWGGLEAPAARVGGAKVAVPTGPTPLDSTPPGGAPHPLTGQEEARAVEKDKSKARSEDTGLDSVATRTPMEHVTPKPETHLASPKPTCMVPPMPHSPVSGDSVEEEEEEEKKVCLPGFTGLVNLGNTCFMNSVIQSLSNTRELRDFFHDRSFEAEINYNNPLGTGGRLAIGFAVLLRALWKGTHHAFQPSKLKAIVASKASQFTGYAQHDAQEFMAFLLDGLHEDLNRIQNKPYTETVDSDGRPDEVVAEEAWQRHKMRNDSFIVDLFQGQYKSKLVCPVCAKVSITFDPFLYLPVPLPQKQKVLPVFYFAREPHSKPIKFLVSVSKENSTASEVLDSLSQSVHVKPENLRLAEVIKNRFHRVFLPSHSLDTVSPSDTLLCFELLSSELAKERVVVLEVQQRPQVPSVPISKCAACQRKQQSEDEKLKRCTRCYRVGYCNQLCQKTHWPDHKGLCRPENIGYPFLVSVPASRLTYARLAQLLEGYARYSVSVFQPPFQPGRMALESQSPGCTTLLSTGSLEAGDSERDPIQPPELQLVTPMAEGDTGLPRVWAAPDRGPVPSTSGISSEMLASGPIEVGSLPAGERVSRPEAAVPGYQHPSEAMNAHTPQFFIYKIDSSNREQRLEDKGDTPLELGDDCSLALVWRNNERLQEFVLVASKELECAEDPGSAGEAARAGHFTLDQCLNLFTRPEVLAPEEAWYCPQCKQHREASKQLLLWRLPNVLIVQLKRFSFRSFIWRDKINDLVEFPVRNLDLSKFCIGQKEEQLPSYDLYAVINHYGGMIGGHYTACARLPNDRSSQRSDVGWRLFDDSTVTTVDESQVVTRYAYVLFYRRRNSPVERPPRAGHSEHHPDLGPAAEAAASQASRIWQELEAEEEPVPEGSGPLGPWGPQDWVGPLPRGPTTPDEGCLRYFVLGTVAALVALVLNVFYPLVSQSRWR
Outline: (§1)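 Global-median-normalised Spectronaut label-free quantities were compared by unpaired t-test, and values are average log2 ratios of fragment over vehicle. Only proteins with ≥2 unique peptides were used. HEK293T lysate (495 µg per sample) was treated in triplicate with fragment at 200 µM or vehicle for 3 h and then with Biotin-Ahx-Ub-VS at 0.5 µM final for 1 h. Labelled DUBs were then NeutrAvidin-enriched, digested with LysC and trypsin, and run by diaPASEF LC-MS/MS.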

USP22 = target: T2, USP22 (UniProt Q9UPT9)
T2 sequence (whole entry): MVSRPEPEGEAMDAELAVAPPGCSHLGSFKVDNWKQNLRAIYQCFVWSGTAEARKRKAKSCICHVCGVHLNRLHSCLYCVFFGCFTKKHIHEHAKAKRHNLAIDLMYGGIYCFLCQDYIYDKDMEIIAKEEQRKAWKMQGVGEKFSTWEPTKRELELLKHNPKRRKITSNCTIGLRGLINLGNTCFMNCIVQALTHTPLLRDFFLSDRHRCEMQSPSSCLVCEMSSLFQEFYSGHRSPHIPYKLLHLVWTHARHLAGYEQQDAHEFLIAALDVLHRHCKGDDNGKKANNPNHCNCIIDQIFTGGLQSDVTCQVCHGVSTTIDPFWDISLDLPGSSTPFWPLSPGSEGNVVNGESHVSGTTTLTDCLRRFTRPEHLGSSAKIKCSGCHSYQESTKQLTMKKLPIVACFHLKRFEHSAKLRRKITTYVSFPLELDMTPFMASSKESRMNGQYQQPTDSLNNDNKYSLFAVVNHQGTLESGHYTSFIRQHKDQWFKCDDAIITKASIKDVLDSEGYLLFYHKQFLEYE
Outline: as §1

USP24 = USP24 (UniProt Q9UPU5)
Sequence of USP24 (Q9UPU5 whole entry): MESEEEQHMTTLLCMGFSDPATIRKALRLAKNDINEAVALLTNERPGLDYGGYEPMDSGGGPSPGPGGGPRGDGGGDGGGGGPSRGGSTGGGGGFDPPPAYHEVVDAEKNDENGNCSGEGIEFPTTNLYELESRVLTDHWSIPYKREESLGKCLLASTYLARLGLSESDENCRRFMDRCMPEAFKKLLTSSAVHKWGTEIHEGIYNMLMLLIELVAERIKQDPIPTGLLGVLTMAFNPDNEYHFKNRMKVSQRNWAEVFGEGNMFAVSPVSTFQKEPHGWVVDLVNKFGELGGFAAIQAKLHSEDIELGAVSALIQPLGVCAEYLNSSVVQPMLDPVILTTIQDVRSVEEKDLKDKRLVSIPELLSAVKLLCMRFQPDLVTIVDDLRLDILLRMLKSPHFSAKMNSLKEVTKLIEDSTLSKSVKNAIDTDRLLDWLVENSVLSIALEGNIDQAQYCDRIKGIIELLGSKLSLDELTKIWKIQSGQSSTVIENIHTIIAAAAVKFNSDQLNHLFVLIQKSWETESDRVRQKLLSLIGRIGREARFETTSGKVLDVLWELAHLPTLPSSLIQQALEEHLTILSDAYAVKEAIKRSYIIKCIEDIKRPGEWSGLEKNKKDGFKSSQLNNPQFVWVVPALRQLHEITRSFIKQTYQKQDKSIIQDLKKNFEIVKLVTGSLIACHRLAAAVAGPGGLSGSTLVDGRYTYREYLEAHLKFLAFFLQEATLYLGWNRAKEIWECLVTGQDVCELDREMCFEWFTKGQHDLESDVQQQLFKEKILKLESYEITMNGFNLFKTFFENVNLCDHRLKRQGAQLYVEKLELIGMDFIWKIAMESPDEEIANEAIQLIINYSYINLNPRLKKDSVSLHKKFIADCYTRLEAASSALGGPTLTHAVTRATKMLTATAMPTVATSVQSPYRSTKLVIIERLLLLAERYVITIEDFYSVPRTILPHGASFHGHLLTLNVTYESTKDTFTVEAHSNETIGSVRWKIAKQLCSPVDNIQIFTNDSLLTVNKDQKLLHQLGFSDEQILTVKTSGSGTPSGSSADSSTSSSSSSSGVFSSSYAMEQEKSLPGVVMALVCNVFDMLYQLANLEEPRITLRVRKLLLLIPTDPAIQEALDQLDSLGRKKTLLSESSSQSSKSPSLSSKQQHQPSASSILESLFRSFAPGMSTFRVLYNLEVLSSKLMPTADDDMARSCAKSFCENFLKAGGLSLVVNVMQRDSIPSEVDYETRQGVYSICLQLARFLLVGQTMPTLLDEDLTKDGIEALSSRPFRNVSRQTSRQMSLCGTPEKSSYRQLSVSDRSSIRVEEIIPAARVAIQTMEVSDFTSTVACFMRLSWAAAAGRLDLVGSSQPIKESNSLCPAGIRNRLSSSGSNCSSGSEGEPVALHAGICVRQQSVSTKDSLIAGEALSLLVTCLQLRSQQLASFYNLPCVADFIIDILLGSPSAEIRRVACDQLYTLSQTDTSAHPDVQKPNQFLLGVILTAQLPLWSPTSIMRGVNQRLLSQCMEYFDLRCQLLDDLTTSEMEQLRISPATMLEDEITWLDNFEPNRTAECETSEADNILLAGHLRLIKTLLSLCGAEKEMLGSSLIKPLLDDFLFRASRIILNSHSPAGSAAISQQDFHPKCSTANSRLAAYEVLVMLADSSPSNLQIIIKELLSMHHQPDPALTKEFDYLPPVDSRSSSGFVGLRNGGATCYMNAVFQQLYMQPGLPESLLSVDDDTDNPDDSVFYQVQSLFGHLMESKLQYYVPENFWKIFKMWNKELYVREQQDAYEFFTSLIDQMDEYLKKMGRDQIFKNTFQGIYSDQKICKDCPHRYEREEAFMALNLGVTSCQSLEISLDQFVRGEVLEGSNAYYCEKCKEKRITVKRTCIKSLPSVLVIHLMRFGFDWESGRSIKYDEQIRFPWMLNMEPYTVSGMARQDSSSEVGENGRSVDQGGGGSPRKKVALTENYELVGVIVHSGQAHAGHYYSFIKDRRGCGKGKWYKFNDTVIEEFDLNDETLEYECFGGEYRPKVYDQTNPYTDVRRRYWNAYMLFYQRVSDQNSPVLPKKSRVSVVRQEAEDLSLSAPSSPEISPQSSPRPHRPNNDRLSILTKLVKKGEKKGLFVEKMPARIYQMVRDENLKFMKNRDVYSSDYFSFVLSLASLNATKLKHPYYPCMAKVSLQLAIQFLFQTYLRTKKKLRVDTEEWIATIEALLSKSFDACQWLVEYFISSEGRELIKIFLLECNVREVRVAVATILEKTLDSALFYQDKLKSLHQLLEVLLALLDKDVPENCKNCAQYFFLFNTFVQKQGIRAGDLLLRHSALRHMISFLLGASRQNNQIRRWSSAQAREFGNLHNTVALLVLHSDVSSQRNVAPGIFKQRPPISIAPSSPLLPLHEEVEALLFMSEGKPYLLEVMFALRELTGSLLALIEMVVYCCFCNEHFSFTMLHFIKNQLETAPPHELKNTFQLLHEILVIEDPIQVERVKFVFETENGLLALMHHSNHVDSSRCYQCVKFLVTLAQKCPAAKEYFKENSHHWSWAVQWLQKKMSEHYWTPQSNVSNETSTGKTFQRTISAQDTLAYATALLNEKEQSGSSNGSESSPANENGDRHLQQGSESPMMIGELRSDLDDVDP
Outline: as §1

USP25 = target: T3, USP25 (UniProt Q9UHP3)
T3 sequence (whole entry): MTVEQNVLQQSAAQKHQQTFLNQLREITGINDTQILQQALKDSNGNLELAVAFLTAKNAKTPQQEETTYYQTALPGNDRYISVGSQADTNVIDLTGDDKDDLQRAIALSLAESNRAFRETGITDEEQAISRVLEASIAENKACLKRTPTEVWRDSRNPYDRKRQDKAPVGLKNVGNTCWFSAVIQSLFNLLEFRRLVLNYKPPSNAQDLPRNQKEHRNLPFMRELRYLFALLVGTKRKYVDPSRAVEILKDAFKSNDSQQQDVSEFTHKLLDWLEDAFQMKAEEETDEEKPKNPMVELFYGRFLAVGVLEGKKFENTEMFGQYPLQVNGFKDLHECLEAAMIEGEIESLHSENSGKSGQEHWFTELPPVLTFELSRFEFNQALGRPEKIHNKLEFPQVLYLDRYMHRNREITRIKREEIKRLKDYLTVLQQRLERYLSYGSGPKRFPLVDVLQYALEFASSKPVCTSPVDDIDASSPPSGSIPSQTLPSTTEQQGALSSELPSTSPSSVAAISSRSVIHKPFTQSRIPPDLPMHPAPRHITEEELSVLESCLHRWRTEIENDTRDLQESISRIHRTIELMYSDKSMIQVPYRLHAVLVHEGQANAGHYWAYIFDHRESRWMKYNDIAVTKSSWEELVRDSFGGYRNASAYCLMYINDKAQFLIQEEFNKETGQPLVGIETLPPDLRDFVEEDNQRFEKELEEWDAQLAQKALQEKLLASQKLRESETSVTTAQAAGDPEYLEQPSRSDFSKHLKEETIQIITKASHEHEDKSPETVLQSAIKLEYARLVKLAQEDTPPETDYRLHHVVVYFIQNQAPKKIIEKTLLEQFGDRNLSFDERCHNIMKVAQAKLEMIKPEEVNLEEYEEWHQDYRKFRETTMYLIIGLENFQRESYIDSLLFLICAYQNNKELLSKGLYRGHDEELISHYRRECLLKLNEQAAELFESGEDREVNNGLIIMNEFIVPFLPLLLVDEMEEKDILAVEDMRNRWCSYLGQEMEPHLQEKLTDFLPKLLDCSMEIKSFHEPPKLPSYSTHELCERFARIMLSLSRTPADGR
Outline: as §1

USP28 = target: T4, USP28 (UniProt Q96RU2)
T4 sequence (whole entry): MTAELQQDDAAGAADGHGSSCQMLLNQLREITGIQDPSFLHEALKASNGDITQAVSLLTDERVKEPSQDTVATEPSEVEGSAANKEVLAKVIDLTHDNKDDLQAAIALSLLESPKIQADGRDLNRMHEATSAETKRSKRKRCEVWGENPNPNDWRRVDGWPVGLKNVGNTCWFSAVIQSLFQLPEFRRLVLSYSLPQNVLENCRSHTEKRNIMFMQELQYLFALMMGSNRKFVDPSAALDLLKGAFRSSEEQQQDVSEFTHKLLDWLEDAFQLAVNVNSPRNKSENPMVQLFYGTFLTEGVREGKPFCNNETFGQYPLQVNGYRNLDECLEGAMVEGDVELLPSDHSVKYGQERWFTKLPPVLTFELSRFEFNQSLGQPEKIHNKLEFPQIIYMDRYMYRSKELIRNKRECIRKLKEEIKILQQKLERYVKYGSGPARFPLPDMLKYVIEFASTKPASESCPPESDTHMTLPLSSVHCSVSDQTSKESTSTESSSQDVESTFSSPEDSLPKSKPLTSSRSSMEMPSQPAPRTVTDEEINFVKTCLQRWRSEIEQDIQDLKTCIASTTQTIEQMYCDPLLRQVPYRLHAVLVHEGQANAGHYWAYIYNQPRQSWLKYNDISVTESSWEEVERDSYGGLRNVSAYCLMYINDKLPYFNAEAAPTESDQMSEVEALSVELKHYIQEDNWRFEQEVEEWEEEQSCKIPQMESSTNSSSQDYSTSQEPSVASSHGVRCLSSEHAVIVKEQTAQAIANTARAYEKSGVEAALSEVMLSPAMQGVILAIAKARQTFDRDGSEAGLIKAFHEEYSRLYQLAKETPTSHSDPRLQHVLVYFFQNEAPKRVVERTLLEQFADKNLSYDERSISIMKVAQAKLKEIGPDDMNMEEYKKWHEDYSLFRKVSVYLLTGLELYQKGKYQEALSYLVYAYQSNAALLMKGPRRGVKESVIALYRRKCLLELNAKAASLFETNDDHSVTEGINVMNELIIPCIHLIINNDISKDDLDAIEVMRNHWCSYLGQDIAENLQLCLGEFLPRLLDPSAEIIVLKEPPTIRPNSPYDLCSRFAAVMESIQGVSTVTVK
Outline: as §1

Measured: log2 ratio of Biotin-Ahx-Ub-VS probe labelling

O=C(CCl)NCCc1ccc2c(c1)OCCO2
inactive: USP19 -0.254 | USP22 0.0144 | USP24 -0.665 | USP25 -0.794 | USP28 -0.745
